# Source: PubChem BioAssay (The Scripps Research Institute Molecular Screening Center)
# DAX1 inh-1 = DAX1 (NR0B1) inhibitors on StAR promoter, primary screen, cell-based, luminescence, SF-1 (NR5A1), full-length DAX-1 | HEK293T StAR-luciferase reporter, SF-1/DAX-1 repression relief | inhibition, % at 6.8 µM | 370,000 compounds, 1.1% hits;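 active = inhibition above the mean over all tested compounds plus 3 SD, cut at about 3.6% in these data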;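 note: 0% = DAX-1 cells with DMSO and 100% = cells lacking DAX-1 with DMSO; higher inhibition means more luminescence from relief of DAX-1 repression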
# AHR activator = AHR activators, primary screen, cell-based, luminescence, luciferase reporter, human; Aryl hydrocarbon receptor (Homo sapiens), P35869; AHR-responsive luciferase reporter cells; activation, % at 5 µM; 320,000 compounds, 2.5% hits; in the data active = activation above about 47%;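 note: 0% = vehicle wells and 100% = reference agonist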
# ssDAF-12 act = S. stercoralis DAF-12 nuclear receptor activators, primary screen, cell-based, luminescence, HEK293, GRIP1 co-expression, lit1-tk-luc; Nuclear hormone receptor DAF-12 (Strongyloides stercoralis); HEK293 ssDAF-12/GRIP1 lit1-tk-luc reporter; % of 3 µM dafachronic acid response; activation, % at 6.8 µM; 370,000 compounds, 1% hits;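 active = activation above the mean over all tested compounds plus 3 SD, cut at about 0.9% in these data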;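 note: 0% = DMSO-only wells and 100% = 3 µM delta7-dafachronic acid wells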
# hgDAF-12 ag = H. glycines DAF-12 receptor agonists, primary screen, cell-based, luminescence, HEK293, GAL4 fusion, UAS-luciferase; HEK293 GAL4-hgDAF12 UAS-luciferase reporter, agonist luminescence; normalized to butyrate control; activation, % at 6.8 µM; 370,000 compounds, 1.8% hits; Nuclear hormone receptor DAF-12 (Heterodera glycines), GAL4 fusion;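 active = activation above a cutoff set at the mean of all screened compounds plus 3 SD, cut at about 10% in these data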;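 note: 0% = DMSO wells and 100% = sodium butyrate wells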
# DAX1 inh-2 = DAX1 (NR0B1) inhibitors, primary screen, cell-based, HEK293, Gal4-DAX1, luciferase luminescence; HEK293 Gal4-DAX1 luciferase reporter; inhibition, % at 6.75 µM; 340,000 compounds, 0.99% hits;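 active = inhibition above the mean over all tested compounds plus 3 SD, cut at about 4.2% in these data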;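 note: 0% = DAX1-transfected cells with DMSO and 100% = empty-vector control cells with DMSO; inhibition shows as a rise in luminescence from relieved DAX1 repression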
# hcDAF-12 act = H. contortus DAF-12 nuclear receptor activators, primary screen, cell-based, luminescence, HEK293, lit1-tk-luc reporter. HEK293 hcDAF-12 lit1-tk-luc reporter; 0% DMSO, 100% Δ7-dafachronic acid. 370,000 compounds, 1.4% hits. activation, % at 6.8 µM;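 active = activation above the mean of all tested compounds plus 3 SD, cut at about 5.5% in these data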;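 note: 100% = response to 3 µM Δ7-dafachronic acid high control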
# DAX1 conf = DAX1 (NR0B1) inhibitors relieving SF-1 repression, confirmation, cell-based, luminescence, HEK293T, full-length DAX-1, SF-1 activated StAR promoter. shares compounds with DAX1 inh-1. HEK293T StAR-promoter luciferase reporter, SF-1/DAX-1 repression. inhibition, % at 6.8 µM. 2,400 compounds, 87% hits. AID 652134, 2013;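 active = inhibition above the average of every tested compound plus 3 SD, cut at about 3.8% in these data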;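 note: 0% = DAX-1 cells with DMSO and 100% = no DAX-1 control cells with DMSO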
# SF1 mutant ctr = StAR reporter signal changes without DAX1, counter-screen for DAX1 inhibitor project, cell-based, luminescence, AF-2 mutant SF-1, transactivation; 2,400 compounds, 78% hits; inhibition, % at 6.8 µM; HEK293 StAR-luciferase, SF-1 AF2 mutant; shares compounds with DAX1 inh-1;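 active = inhibition above the mean of all tested compounds plus 3 SD, cut at about 3% in these data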;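 note: 0% = DAX-1 transfected cells with DMSO and 100% = cells without DAX-1 with DMSO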
# The depositor's hits bear a star; · = no result given. Compounds with a hit are over-represented: about 5.7% of the library has one in this group of screens.
SMILES,DAX1 inh-1,AHR activator,ssDAF-12 act,hgDAF-12 ag,DAX1 inh-2,hcDAF-12 act,DAX1 conf,SF1 mutant ctr
Cc1csc(SC(C)C(=O)Nc2ccc(S(=O)(=O)N3CCCC3)cc2)n1 (centres undefined),2,3,-1,4,-1,-1,·,·
COc1ccc(/C=C2\Sc3ccc(C(=O)NCCCN4CCCC4)cc3N(C)C2=O)cc1OC,4.6*,1,-1,2,1,-1,6.0*,0
COc1ccc(NC(=O)c2ccc(Br)o2)cc1,1,3,0,9,1,0,·,·
CC(C)[C@H](NC(=O)OC(C)(C)C)c1cc(C(=O)N2CCOCC2)c(N)s1,6.0*,·,-1,6,·,0,0,-2
Cc1ccccc1OCC(=O)Nc1cccc(C(=O)O)c1,5.0*,·,-1,11*,-9,3,7.9*,4.3*
CCN(N=O)c1ccc(C=C2C=Cc3ccccc32)cc1,6.6*,·,0,19*,3,5.8*,9.3*,5.7*
COC(=O)c1sccc1NC(=O)CC1C(=O)NCCN1C(=O)Nc1ccc(OCc2ccccc2)cc1 (centres undefined),0,-1,-2,-1,2,-3,·,·
Cc1ccc2cn[nH]c2c1NC(=S)NC(=O)c1ccccc1,-1,14,-2,-1,1,-1,·,·
COC(=O)C12CCC3(SCCS3)C(C(=O)OC)(CCC13SCCS3)C2,0,-1,-2,3,1,0,·,·
COc1ccc(C(=O)c2ccc(Br)cc2)cc1,1,4,-1,3,2,-1,·,·
CCN(CC)c1ccc(C(=O)NNC(=O)c2cccn2C)cc1,5.1*,32,1,11*,4.7*,2,6.1*,5.5*
O=C(Nc1c(C(=O)Nc2cccc(F)c2)oc2ccccc12)c1ccc2c(c1)OCO2,0,5,-1,2,1,-1,·,·
CCC(=O)Nc1ccc(-c2nnc(-c3ccccc3)o2)cc1,4.5*,-1,1,10*,2,2,14*,4.5*
CN(C)S(=O)(=O)c1ccc(C(=O)NCC2(N3CCCCC3)CCCCC2)cc1,6.0*,0,-1,-1,1,1,8.5*,3.3*
CC(C)CC(=O)N1CCN(Cc2ccc(Cl)cc2)CC1,0,1,-1,0,-2,-2,·,·
C/C(=N/NC(=O)c1ccoc1C)c1ccc(NC(=O)C2CCCC2)cc1,6.1*,10,0,15*,2,6.0*,5.3*,4.2*
CCc1ccc(OCC(=O)NC2CCCCC2)c(Br)c1,6.9*,32,0,9,1,4,6.9*,4.4*
CCOC(=O)N1CCC(NC(=O)C2CCN(S(=O)(=O)N3CCCC3)CC2)CC1,0,0,-1,-1,-1,1,·,·
CCOc1ccc(C(=O)Nc2nnc(SCC(=O)NCC3CCCO3)s2)cc1 (centres undefined),5.4*,0,0,7,-3,6.1*,4.2*,2
COC(=O)/C(=C\c1ccc(O)cc1)c1nc2ccccc2[nH]1,0,5,-1,7,3,0,·,·
O=C(Nc1cccc(NC(=O)c2ccc(Cl)cc2)n1)c1ccc(Cl)cc1,0,1,-1,1,1,0,·,·
O=C(NCCCn1ccnc1)c1noc2c1CCc1ccccc1-2,0,29,-1,-2,-1,-1,·,·
CC(C)(C)C1=CC(=Nc2ccccc2N)C=C(C(C)(C)C)C1=O,4.6*,0,2.9*,13*,0,5,-1,0
Nc1nc(N)c(N=Nc2ccccc2)c(=O)[nH]1,5.7*,·,-2,5,2,1,5.5*,3.2*
COc1ccc(CCNC(=O)COC(=O)Cc2ccccc2[N+](=O)[O-])cc1,-3,2,0,-6,1,3,·,·
SMILES,DAX1 inh-1,AHR activator,ssDAF-12 act,hgDAF-12 ag,DAX1 inh-2,hcDAF-12 act,DAX1 conf,SF1 mutant ctr
O=C(Nc1nnc(C2CC2)s1)c1cncc(Br)c1,4.8*,42,-1,7,1,1,5.9*,3.9*
O=C(NN=Cc1ccc2c(c1)OCO2)c1ccccc1,5.3*,·,1,10,3,6.0*,11*,5.8*
COc1ccc(N2CCN(CC(=O)NCc3ccc(Cl)cc3)CC2)cc1,0,4,-2,0,3,-1,·,·
CCN(CC)CCOC(=O)c1ccc(NC(=O)CCCN2C(=O)/C(=C/c3cccs3)SC2=S)cc1,6.2*,·,-1,0,1,0,8.5*,5.4*
COc1cc(OC)cc(C(=O)NC(=S)NNC(=O)c2cnccn2)c1,0,3,-2,1,1,-1,·,·
CCCOc1ccc(NC(=O)C2CC(=O)N(C(C)C)C2)cc1 (centres undefined),-1,6,-1,-1,-1,2,·,·
Cc1nc2c(OCc3ccc(F)cc3)cccn2c1N(C)C(=O)CCC1CCCC1,-2,·,-1,-4,·,-2,·,·
O=[N+]([O-])c1ccc(C=NN2CCCCCC2)cc1,6.7*,·,0,10,5.6*,4,6.9*,5.7*
O=C(/C=C/c1ccc2c(c1)OCO2)Nc1cccnc1,11*,56*,-1,11*,4,3,14*,4.5*
O=c1cccc(-c2ccc3ccccc3c2)o1,6.6*,·,-1,7,·,0,5.0*,3.1*
Cc1ccc(NC(=O)c2cc3ccccc3oc2=O)cc1S(=O)(=O)N(C)C,·,-8,·,·,·,·,·,·
Cc1nc(NC(=O)c2ccccc2)sc1-c1csc(Nc2ccc(Cl)cc2Cl)n1,·,43,·,·,·,·,·,·
CN(C)c1cccc(-c2nccc(N3CCC(C(N)=O)CC3)n2)c1,·,·,-1,7,·,0,·,·
